40 molecules from PubChem BioAssay (Tox21) can be followed below.

Molecules are shown by their SMILES. Records with an inconclusive call do not appear. Values without a mark were called inactive. Activity calls are given as the source filed them. Calls come from the whole dose curve; as a rule, active = well fitted cell-killing curve with a large enough effect in the repeat runs; inconclusive = weak or mixed curves, or effect the other way; inactive = flat fitted curve, though single readings scatter.
% is set by controls: 0 for no effect and ±100 for the full control effect; potency is the fitted concentration of half-maximal effect.

The assay is described as follows: qHTS RealTime-Glo MT Cell Viability Assay in HEK293 cells - 40 hour (AID 1224874). Note: nearly all actives have a fitted effect of over 50% in size. Particulars: RealTime-Glo luminescence; max response: stronger effect = lower value. An excerpt: U.S. Tox21 Program National Center for Advancing Translational Sciences [NCATS] NIH Chemical Genomics Center [NCGC] U.S. Environmental Protection Agency [EPA] National Institutes of Environmental Health Sciences [NIEHS] National Toxicology Program [NTP] U.S. Food and Drug Administration [FDA] Tox21 Assay Overview: Measure of cell viability is critical in the cell-base assay. Analysis of cell viability is necessary for the characterization of cell responses to cytotoxic drugs and environmental stress. A RealTime-Glo MT Cell Viability Assay to monitor cell viability in real time of continues cell culture during 40 hours of compound treatment was used to screen Tox21 10K library compounds in Hek293 cells. The RealTime-Glo MT Cell Viability Assay is a nonlytic, homogeneous, bioluminescent method to measure cell viability in real time using a simple, plate-based method. The assay involves adding NanoLuc luciferase and a cell-permeant prosubstrate to cells in culture. Viable cells reduce the proprietary prosubstrate to generate a substrate for NanoLuc luciferase. This substrate diffuses from cells into the surrounding culture medium, where it is rapidly used by the NanoLuc Enzyme to produce a luminescent signal. The signal correlates with the number of viable cells, making the assay well suited for cytotoxicity studies.
Tox21 Assay Protocol Summary: The mixture of Hek293 cell suspension and reagents were dispensed at 600cells/6 ul/well in 1536-well tissue culture treated black solid bottom plates using a Multidrop dispenser. After the assay plates were incubated at a 37 C/5% CO2 incubator for 5 hours, 23 nL of compounds dissolved in DMSO, positive and negative controls was transferred to the assay plate by a pintool work station. The plates were incubated at 37 C for 40 hours. The luminescence intensity were measured at 0h, 8h, 16h, 24h, 32h and 40h time points using ViewLux plate reader during compound treatment.
Background: qHTS replaces the single test concentration by a dilution series.
Consider `COc1cccc(-c2ccc(/C=C\CN3CCCCCC3)cc2Cl)c1`, for which the Potency was 43.4 µM (active).
As for `Cc1ccc(S(=O)(=O)C(I)I)cc1`, the Potency was 8.71 µM (active).
Turning to `O=c1[nH]cccc1O`, the max response was -23.7%.
As for `Cn1c(=O)[nH]c2ncn(C)c2c1=O`, the max response is 3.46%.
For `S=C1NC=NC2N=CNC12` (stereo not given), the Potency is 17.4 µM (active).
Same read-out and setting: the same measure for `CC(O)(c1ccc(Cl)cc1)c1ccc(Cl)cc1`: 24.5 µM (active).
For the molecule `COc1cc(C(C)C)ccc1C`, the max response was -0.423%.
Same read-out and setting: the same measure for `C=C(C)CCO`: 1.14%.
Regarding `CN(C)CCOc1ccc(/C(=C(/CCCl)c2ccccc2)c2ccccc2)cc1`, the Potency is 40.9 µM (active).
In the case of `CCC(C)(C)c1ccc(CC(C)CN2C[C@@H](C)O[C@@H](C)C2)cc1` (stereo not given in full), the max response is -25.5%.
Regarding `C=Cc1ccc(O)c(OC)c1`, the max response is 2.13%.
The same measure, in the same setting: the same measure for `CCN(CC)c1ccc(C=O)c(O)c1`: -15%.
Same read-out and setting: with `CCCC(C)C=O` (stereo not given) the figure was 0.0424%; with `CCC(=O)OC/C=C(\C)CCC=C(C)C`, -0.115%; with `Nc1c(Br)cc([N+](=O)[O-])cc1Br`, -23.8%.
For `Cc1ccc(Cl)c(N)c1Cl`, the max response was -1.11%.
The same measure, in the same setting: the same measure for `CCCCCCCCSCc1cc(C)c(O)c(CSCCCCCCCC)c1`: -17.7%; for `O=C1OCc2ccccc21`: 15.2%.
The same measure, in the same setting: the same measure for `C=C[Si](C)(C)Cl`: -5.42%.
With `c1ccc(-c2ccc(C(c3ccccc3)n3ccnc3)cc2)cc1` (stereo not given), the Potency is 26.8 µM (active).
Turning to `CC(C=O)c1ccccc1` (stereo not given), the max response was -16.6%.
With `ClC(c1ccccc1)(c1ccccc1)c1ccccc1`, the max response was -24.6%.
For `O=C(NCc1ncc(C(F)(F)F)cc1Cl)c1c(Cl)cccc1Cl`, the Potency is 19.5 µM (active).
As to `C/C=C/C(=O)OCC(C)C`, the max response was 5.85%.
Same read-out and setting: with `O=[N+]([O-])c1ccc(CO)cc1` the figure was 7.7%.
As for `Cc1c(Cl)c(=O)oc2cc(O)ccc12`, the Potency was 43.6 µM (active).
Regarding `CC(CC(C)(C)C)CC(C)(C)CC(C)(C)C` (stereo not given), the max response was 3.32%.
Take `CCc1c(C)cc(N)c(CC)c1N`: the max response was 1.8%.
On to `CC(C)=NNC(N)=S`, for which the max response is 3.34%.
In the case of `CCOC(=O)OC(=O)OCC`, the max response is 18.5%.
In the case of `Cc1cccc2c1ccc1ccccc12`, the max response was -16.2%.
On to `[Cl][Dy]([Cl])[Cl]`, for which the max response was -3.97%.
Still for that read-out and setting: with `Oc1cccc2c(O)cccc12` the figure was 3.51%.
Still for that read-out and setting: with `CCCCCCCCCCCCCCCCC(C(=O)O)C(O)(CC(=O)O)C(=O)O` (stereo not given) the figure was -0.507%.
For the molecule `C=CC(=O)O[C@H]1C[C@@H]2CC[C@@]1(C)C2(C)C`, the max response was 3.56%.
Turning to `CCC1(C)C(=O)N(Cl)C(=O)N1Cl` (stereo not given), the max response is 2.78%.
Consider `O=C(CCCCCCCCc1cccnc1)N1CCC(C=C(c2ccccc2)c2ccccc2)CC1`, for which the Potency is 21.9 µM (active).
Regarding `CCOc1nc(F)cc2nc(S(=O)(=O)Nc3c(Cl)cccc3C(=O)OC)nn12`, the max response was 9.81%.
Still for that read-out and setting: the same measure for `SC1CCCCC1`: 6.15%.
As for `CCCCCN=C(N)N/N=C/c1c[nH]c2ccc(OC)cc12`, the Potency was 4.25 µM (active).
